Measurements reported in PubChem BioAssay (NCATS).
Values without a mark were called inactive. Records with an inconclusive call do not appear. Entries that show only a call come without a potency. The source made the active and inactive calls. Unless noted, the call rests on the fitted dose curve; in most records, active means well fitted curve in the direction sought with a large enough effect; inconclusive means small, poorly fitted or top-dose-only effect, or another doubt; inactive means no such curve, though single readings can be large; an effect the other way counts as inactive or inconclusive.

Legend:
[1] = target: Metallo-beta-lactamase type 2 (Klebsiella pneumoniae) (UniProt C7C422); test: qHTS to identify inhibitors of the New Delhi Metallo-beta-lactamase (NDM): assay validation screen against the NCATS LOPAC Collection (AID 1794843);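 further: nitrocefin turnover by NDM-1 measured as 485 nm absorbance at plateau; series mostly up to about 38 µM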
Chain of Metallo-beta-lactamase type 2 (Klebsiella pneumoniae) (C7C422 whole entry, looked up): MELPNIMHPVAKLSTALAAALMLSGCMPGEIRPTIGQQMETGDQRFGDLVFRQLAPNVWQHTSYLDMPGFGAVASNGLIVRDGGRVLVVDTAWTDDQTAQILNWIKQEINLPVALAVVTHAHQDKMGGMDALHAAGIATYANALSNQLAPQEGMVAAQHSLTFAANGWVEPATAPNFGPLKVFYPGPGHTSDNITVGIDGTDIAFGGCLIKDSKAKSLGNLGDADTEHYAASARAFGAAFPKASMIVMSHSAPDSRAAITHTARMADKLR
Method in brief: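 NDM-1 at 2 nM final in 50 mM HEPES pH 7.0, 1 uM ZnSO4, 0.01% Tween20, preincubated with LOPAC compounds pinned in DMSO; 50 uM nitrocefin (stock) added. Hydrolysis read as absorbance at 485 nm in the plateau phase.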

[2] = target: Glutathione peroxidase 1 (Homo sapiens) (UniProt P07203); test: Primary qHTS Assay for Inhibitors of Recombinant Selenoprotein Glutathione Peroxidase 1 (GPX1) (AID 1845191); further: nearly all actives have a fitted effect of over 65% in size
Chain of Glutathione peroxidase 1 (Homo sapiens) (P07203 whole entry, looked up): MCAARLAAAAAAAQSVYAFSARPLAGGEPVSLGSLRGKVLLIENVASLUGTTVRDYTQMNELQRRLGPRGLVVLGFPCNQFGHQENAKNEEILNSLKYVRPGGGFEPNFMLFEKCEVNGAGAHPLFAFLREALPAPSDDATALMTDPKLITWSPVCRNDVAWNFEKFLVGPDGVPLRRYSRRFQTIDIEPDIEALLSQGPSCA
Method in brief: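 NADPH consumption tracked by fluorescence at 340/450 nm between t=0 and t=15 min, room temperature. Final mix: 10 nM GPX1, 100 nM glutathione reductase, 1 mM GSH, 0.5 mM NADPH, 0.5 mM cumene hydroperoxide, 0.01% BSA; 30 min compound–enzyme preincubation.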

[3] = target: Phospholipid hydroperoxide glutathione peroxidase GPX4 (Homo sapiens) (UniProt P36969); test: Primary qHTS Assay for Inhibitors of Recombinant Selenoprotein Glutathione Peroxidase 4 (GPX4) (AID 1845192); further: nearly all actives have a fitted effect of over 65% in size
Chain of Phospholipid hydroperoxide glutathione peroxidase GPX4 (Homo sapiens) (P36969 whole entry, looked up): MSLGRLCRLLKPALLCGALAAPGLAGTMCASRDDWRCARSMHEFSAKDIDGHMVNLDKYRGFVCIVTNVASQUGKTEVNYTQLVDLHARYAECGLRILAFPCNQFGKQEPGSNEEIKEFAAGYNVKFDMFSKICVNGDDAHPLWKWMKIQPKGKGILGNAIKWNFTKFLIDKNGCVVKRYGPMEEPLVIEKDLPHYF
Method in brief: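 NADPH consumption followed by fluorescence at 340/450 nm, t=0 and after 15 min at room temperature. Reaction started with cumene hydroperoxide (0.5 mM final) after 30 min compound–GPX4 preincubation; final 200 nM GPX4, 100 nM GR, 1 mM GSH, 0.5 mM NADPH.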

[4] = Primary fluorescence-based thiol-reactive (MSTI) qHTS assay for identification of artifact compounds. (AID 1845221); further: nearly all actives have a fitted effect of over 65% in size; further: potency means the concentration at half of the fitted maximal effect
Method in brief: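 Reactivity toward the thiol probe MSTI (4 uM) is scored by fluorescence at Ex/Em 525/598 nm after 1 h at room temperature. Acetyl-MSTI and MSTI define the activity scale.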

[5] = test system: Nanoluciferase (engineered Oplophorus gracilirostris luciferase); test: Primary Nanoluciferase (NLuc) qHTS assay for identification of artifact compounds. (AID 1845222); further: potency means the concentration at half of the fitted maximal effect
Method in brief: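 NLuc from S16 cell medium (1:55) plus test compounds, 15 min, room temperature. Luminescence after Nano-Glo (1:100) addition, 5 min.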

[6] = Primary redox qHTS assay for identification of artifact compounds. (AID 1845223)
Method in brief: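 Redox-cycling detection via DTT (250 uM final) oxidation coupled to Amplex Red (25 uM)/HRP (250 mU/mL) in HBSS. 15 min preincubation plus 30 min after DTT, room temperature. Ex/Em 525/598 nm; 4-parameter Hill fit against DMSO and 10 uM DA3003.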

[7] = Quantitative High-Throughput drug screen in 47 multiple myeloma cell lines against the NCATS MIPE library collection: FR4_PLB cell viability assay (AID 1918924; further: nearly all actives have a fitted effect of over 35% in size; further: potency means the concentration at half of the fitted maximal effect)
Method in brief: (§1)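 Approved and investigational drugs from MIPE 4.0 were added by pin tool to 500 cells per well. After 48 hours at 37C, ATP-based CellTiter-Glo luminescence indicated remaining viability.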

[8] = Quantitative High-Throughput drug screen in 47 multiple myeloma cell lines against the NCATS MIPE library collection: ARD_JJKsccE7 cell viability assay (AID 1918929; further: potency means the concentration at half of the fitted maximal effect)
Method in brief: (§2)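 Luminescent ATP measurement with CellTiter-Glo gives viability, scaled between DMSO-only wells (100%) and media-only wells (0%). Cells, 500 per well, faced library compounds for 48 hours at 37C.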

[9] = Quantitative High-Throughput drug screen in 47 multiple myeloma cell lines against the NCATS MIPE library collection: Karpas620_DSMZ cell viability assay (AID 1918959); further: nearly all actives have a fitted effect of over 30% in size; further: potency means the concentration at half of the fitted maximal effect
Method in brief: as §1

[10] = target: Luciferin 4-monooxygenase (Photinus pyralis) (UniProt P08659); test: Primary firefly luciferase (FLuc) qHTS assay for identification of artifact compounds. (AID 1845220); further: nearly all actives have a fitted effect of over 60% in size
Method in brief: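 FLuc 10 nM; luciferin 10 uM; ATP 10 uM; Tris-acetate pH 7.6, Mg-acetate 10 mM; 15 min RT preincubation; 5 min reaction; luminescence.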

[11] = Quantitative High-Throughput drug screen in 47 multiple myeloma cell lines against the NCATS MIPE library collection: Delta47_JCRB cell viability assay (AID 1918925; further: nearly all actives have a fitted effect of over 45% in size; further: potency means the concentration at half of the fitted maximal effect)
Method in brief: as §2

[12] = Quantitative High-Throughput drug screen in 47 multiple myeloma cell lines against the NCATS MIPE library collection: EJM_DSMZ cell viability assay (AID 1918926; further: potency means the concentration at half of the fitted maximal effect; nearly all actives have a fitted effect of over 30% in size)
Method in brief: as §2

[13] = Quantitative High-Throughput drug screen in 47 multiple myeloma cell lines against the NCATS MIPE library collection: AMO1_DSMZ cell viability assay (AID 1918927; further: nearly all actives have a fitted effect of over 30% in size; further: potency means the concentration at half of the fitted maximal effect)
Method in brief: as §2

[14] = Quantitative High-Throughput drug screen in 47 multiple myeloma cell lines against the NCATS MIPE library collection: KMM1_JCRB cell viability assay (AID 1918960); further: nearly all actives have a fitted effect of over 30% in size; further: potency means the concentration at half of the fitted maximal effect
Method in brief: (§3)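 Cell viability inhibition in this qHTS is measured via ATP content (CellTiter-Glo) after 48 h drug exposure at 37 °C. Wells hold 500 cells; DMSO-treated wells define 100% and medium-only wells 0%.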

[15] = Quantitative High-Throughput drug screen in 47 multiple myeloma cell lines against the NCATS MIPE library collection: ARP1_JJKsccF8 cell viability assay (AID 1918928; further: potency means the concentration at half of the fitted maximal effect; nearly all actives have a fitted effect of over 40% in size)
Method in brief: as §3

[16] = NCATS anti-infectives library activity on the primary C. elegans qHTS viability assay (AID 1745855; calls by dose curve; further: potency means the concentration at half of the fitted maximal effect)
Method in brief: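 Titration-based screen in worms: eggs hatched overnight in M9, L1 larvae fed TOP10 capsules in S medium with compound, incubated 21 °C for 7 days; fluorescent objects gated by size and intensity at days 0, 3 and 7.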

Row | Structure (SMILES) | outcome [1] | Potency [2] | Potency [3] | Potency [4] | Potency [5] | Potency [6] | Potency [7] | Potency [8] | Potency [9] | Potency [10] | Potency [11] | Potency [12] | Potency [13] | Potency [14] | Potency [15] | Potency [16]
1 | O=c1c2ccccc2nc2n1CCc1c-2[nH]c2ccccc12 | inactive | inactive | inactive | inactive | inactive | inactive | inactive | inactive | 18.7 µM (active) |  |  |  |  |  |  | 
2 | CCCn1c(=O)c2[nH]c(-c3cnn(Cc4cccc(C(F)(F)F)c4)c3)nc2n(CC)c1=O |  | inactive | inactive | inactive | inactive | inactive | 5.9 µM (active) |  | inactive | inactive | inactive | 14.8 µM (active) | inactive | 1.66 µM (active) |  | 
3 | CNc1nccc(-c2cccnc2Oc2cc(C(=O)Nc3cccc(C(F)(F)F)c3)ccc2C)n1 |  | inactive | inactive | inactive | inactive | inactive |  | 9.35 µM (active) | 5.9 µM (active) | inactive | 16.6 µM (active) | 16.6 µM (active) | 9.35 µM (active) |  | 23.5 µM (active) | 
4 | CC(C)C[C@H](NC(=O)CNC(=O)c1cc(Cl)ccc1Cl)B(O)O |  | inactive | inactive |  |  |  | 0.0833 µM (active) | 0.0743 µM (active) |  |  | 0.0469 µM (active) |  |  | 0.0662 µM (active) | 0.059 µM (active) | 1.29 µM (active)
5 | c1nc2nc(Nc3ccc(N4CCOCC4)cc3)nc(NC3CCCCC3)c2[nH]1 |  | inactive | inactive | 922 nM (active) | inactive | inactive | 26.4 µM (active) | 3.32 µM (active) | 6.62 µM (active) | inactive | 6.62 µM (active) | 14.8 µM (active) |  | 4.69 µM (active) | 14.8 µM (active) | 
6 | c1ccc2c(CCNc3ccc(Nc4ccncc4)cc3)c[nH]c2c1 |  | inactive | inactive | 2670 nM (active) |  | inactive |  |  |  | inactive | 18.7 µM (active) |  | 1.48 µM (active) | 2.96 µM (active) |  | 
7 | C=CC(=O)N1CCC[C@@H](n2nc(-c3ccc(Oc4ccccc4)cc3)c3c(N)ncnc32)C1 |  | inactive | inactive |  | inactive | inactive |  |  |  | inactive |  |  |  |  |  | 
8 | COc1cc(C(=O)N2CCC(N3CCN(C)CC3)CC2)ccc1Nc1ncc2c(n1)N(C)c1ccccc1C(=O)N2C |  | inactive | inactive | inactive |  | inactive | 3.72 µM (active) |  |  | inactive | 2.64 µM (active) |  | 2.35 µM (active) | 1.66 µM (active) | 2.35 µM (active) | 
9 | Cc1cnc(Nc2ccc(F)cc2Cl)nc1-c1c[nH]c(C(=O)N[C@H](CO)c2cccc(Cl)c2)c1 |  | inactive | inactive | inactive | inactive | inactive |  |  | 1.05 µM (active) | inactive | 7.43 µM (active) | 23.5 µM (active) | 4.18 µM (active) | 7.43 µM (active) | 23.5 µM (active) | 
10 | C[C@]1(CO)CN(c2cc(C(=O)Nc3ccc4c(c3)-c3c(c(C(N)=O)nn3-c3ccc(F)cc3)CC4)c(Cl)cn2)C[C@@]1(C)CO |  | inactive | inactive | inactive | inactive | inactive |  |  | 1.66 µM (active) | inactive | 9.35 µM (active) |  |  | 0.209 µM (active) |  | 
11 | COc1cc(C)c(Sc2cnc(NC(=O)c3ccc(CNC(C)C(C)C)cc3)s2)cc1C(=O)N1CCN(C(C)=O)CC1 (stereo unspecified) |  | inactive | inactive | inactive |  | inactive |  |  | inactive | inactive | 2.35 µM (active) | 16.6 µM (active) | inactive | inactive | 16.6 µM (active) | 
12 | CCCCOc1c(C(=O)c2c(F)cc(C)cc2F)cnc2n[nH]cc12 |  | inactive | inactive | inactive | inactive | inactive |  | 2.96 µM (active) | 7.43 µM (active) | inactive | 2.64 µM (active) | 2.64 µM (active) |  | 2.35 µM (active) | 4.18 µM (active) | 
13 | COc1ccc(F)c(F)c1C(=O)c1cnc(NC2CCN(S(C)(=O)=O)CC2)nc1N |  | inactive | inactive | inactive |  | inactive |  | 1.18 µM (active) | 2.64 µM (active) | inactive | 1.18 µM (active) |  | 0.833 µM (active) | 1.87 µM (active) | 2.35 µM (active) | 
14 | COc1cc2c(Oc3ccc(-c4cnc(Nc5ccc(F)cc5)n(C)c4=O)cc3F)ccnc2cc1OCCCN1CCOCC1 |  | inactive | inactive | inactive | inactive |  | 14.8 µM (active) |  | 2.96 µM (active) | inactive | 0.935 µM (active) | 18.7 µM (active) | 2.35 µM (active) | 1.87 µM (active) | 8.33 µM (active) | 
15 | CS(=O)(=O)N1CCN(Cc2cc3nc(-c4cccc5[nH]ncc45)nc(N4CCOCC4)c3s2)CC1 |  | inactive | inactive |  | inactive | inactive |  |  |  | inactive |  |  |  |  |  | 
16 | Cc1cnc(-c2cnc(NCCNc3ccc(C#N)cn3)nc2-c2ccc(Cl)cc2Cl)[nH]1 |  | inactive | inactive | inactive | 3.38 µM (active) |  |  |  | inactive | inactive |  |  |  | inactive |  | 
